Results taken from PubChem BioAssay AID504861 (Broad Institute, 2011).
The campaign covered roughly 1,200 compounds. About 290 (24%) were called active. Another 3% or so got no clear call; they are omitted. These entries were drawn from the full list. Potency and affinity values are given separately. A number with no mark means an inactive call.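 The calls were made as follows: active = compounds lowering cell viability signal with fitted half-maximal concentration at most ten times their highest tested concentration; inconclusive = flat fit with 30 to 70% signal loss, or poor fit; inactive = the rest.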

test: HEK293T cell viability reduction, dose response, cytotoxicity control for LMP1 NF-kB inhibitor project, CellTiter-Glo luminescence, cherry-picks (AID 504861); details: CellTiter-Glo ATP luminescence, 48 h; series mostly up to 26 µM; activity change, negative = cytotoxicity: at the top concentration

| Compound | activity change, negative = cytotoxicity [%] |
| --- | --- |
| c1ccc2c(-c3ccncc3)c[nH]c2c1 | -0.974 |
| COc1cc(/C=N/NC(=O)c2cc(C34CC5CC(CC(C5)C3)C4)[nH]n2)ccc1O | 3.92 |
| Cc1ccccc1CC(=O)NCc1cccnc1 | -5.15 |
| CCn1c2ccccc2c2cc(/C=N/NC(=O)c3cc(O)cc(O)c3)ccc21 | -8.8 |
| Oc1ccccc1C=NN=Cc1c(O)ccc2ccccc12 | 3.24 |
| c1nc(NCc2ccc3c(c2)OCO3)c2cc(-c3ccoc3)ccc2n1 | -11.3 |
| Oc1c(N=NC(=S)Nc2ccccc2F)c2ccccc2n1Cc1ccccc1F | 12 |
| CCS(=O)(=O)c1nnnn1-c1ccccc1S(C)(=O)=O | -0.286 |
| O=C1c2ccccc2C(=O)c2cc(N3CCCCC3)ccc21 | -5.57 |
| CC(C)c1cc(NC(=O)c2ccccc2)cc(C(C)C)c1O | 3.11 |
| O=C(NC(c1ccc(Cl)cc1)c1cc(Cl)c2cccnc2c1O)c1cccnc1 (stereo not drawn) | 15.2 |
| Nc1cc2ccncc2c2ccccc12 | -17.4 |
| CC1=C(C)C(OCCCl)N(c2cc(O)c(Cl)cc2F)C1=O (stereo not drawn) | 11.4 |
| Cc1ccc(N2CCCCn3c2nc2c3c(=O)n(CC(=O)O)c(=O)n2C)cc1 | 5.91 |
| Nc1ncnc(N2CCc3ccccc32)c1[N+](=O)[O-] | 5.71 |
| COc1ccc(-c2cc3c(=O)n(CC(=O)NCCCN4CCN(Cc5ccccc5)CC4)ncn3n2)cc1 | -1.47 |
| Cc1ccccc1C(=O)N1CCN(c2ccc(NC(=O)c3cccs3)cc2)CC1 | 12.1 |
| COc1nc(Nc2nc3ccccc3c(=O)[nH]2)nc2ccc(C)cc12 | 6.13 |
| COc1ccc2cc3c(N)nn(C(=O)c4ccccc4[N+](=O)[O-])c3nc2c1 | -10.9 |
| O=C(O)c1c2c(nc3ccccc13)/C(=C/c1ccc(O)cc1)CC2 | 11.7 |
| Cc1nn(CCCC(=O)Nc2cccnc2Cl)c(C)c1[N+](=O)[O-] | 1.66 |
| COCCN1Cc2cccc(C(=O)N3CCN(c4cc(C)ccc4C)CC3)c2C1=O | -7.98 |
| CCOC(=O)[C@H]1[C@H]2COc3ccc(OC)cc3[C@@H]2N2C(=O)CN(C)C(=O)[C@@]12C | 0.991 |
| CCn1nc(C(=O)Nc2nc(-c3ccccn3)cs2)c2ccccc2c1=O | 5.64 |
| O=C(CN1C(=O)c2ccccc2S1(=O)=O)c1ccccc1 | 16.5 |
| COc1cc(C2NC(=O)NC(C)=C2C(=O)OC2CCCC(C)C2)cc(Br)c1O (stereo not drawn) | 1.98 |

| Compound | activity change, negative = cytotoxicity [%] |
| --- | --- |
| O=C(c1ccco1)N1CCN(S(=O)(=O)/C=C/c2ccccc2)CC1 | -2.25 |
| CCCN(CCC)S(=O)(=O)c1ccc(C(=O)Nc2nnc(-c3cc(OC)cc(OC)c3)o2)cc1 | 2.24 |
| S=C(N/N=C/c1ccc2ncccc2c1)Nc1cccnc1 | 0.537 |
| COc1cc(/C=N/NC(=S)Nc2cccc(C(=O)O)c2)ccc1O | 13.6 |
| COc1ccc(CNC(=O)N2[C@H]3CC[C@@H]2C=C(c2ccc(F)cc2OCc2ccccc2)C3)cc1OC | 8.66 |
| CCOc1cccc(CNc2nnnn2C)c1 | -0.593 |
| Cn1c(=O)[nH]c(=O)c2c1nc(CN1CCOCC1)n2CCCc1ccccc1 | 2.77 |
| O=C(c1ccc(C#CC2(O)CCCCC2)cc1)N1CCN(C(c2ccccc2)c2ccccc2)CC1 | 3.71 |
| CN(CC(=O)Nc1cccnc1)S(=O)(=O)c1ccc(Br)cc1 | 21.2 |
| CC1CCN(c2ccc(-c3ccc(NC(=O)C(F)(F)F)cc3)nn2)CC1 | 7.11 |
| Cc1ccc(-c2cc(N)n3nc(-c4ccc(C)cc4)cc3n2)cc1 | 10.3 |
| COc1ccc(S(=O)(=O)NC(CC(=O)NCc2ccco2)C(C)C)cc1 (stereo not drawn) | 7.05 |
| CC(=O)Nc1ccc(S(=O)(=O)N2CCCC2)cc1 | 10 |
| CC(=O)Nc1nc(C)c(-c2csc(Nc3cccc([N+](=O)[O-])c3)n2)s1 | -0.558 |
| Nc1ccn([C@@H]2O[C@H](CO)[C@@H](O)C2O)c(=O)n1 (stereo partly drawn) | 1.52 |
| CCOC(=O)N1CCN(C(=O)C2CCC(=O)N(Cc3ccccc3OC)C2)CC1 (stereo not drawn) | 4.09 |
| Cc1csc(NC(=O)c2ccc(N3CCCC3=O)cc2)n1 | -6.07 |
| COc1ccc(/C=C2\SC(=O)N(CCCC(=O)Nc3ccc(C(=O)O)cc3)C2=O)cc1 | 1.35 |
| O=C1/C(=C/c2ccncc2)SC(=S)N1Cc1ccccc1 | 3.49 |
| COc1ccccc1NC(=O)CC(c1ccc(OC(C)C)cc1)c1ccccc1OC (stereo not drawn) | 3.18 |
| Brc1ccc(-c2csc(N3CCCCCC3)n2)cc1 | 14.6 |
| CC(C)(O)C#Cc1ccc([C@@H]2C[C@H]3CN(c4ccccc4)C(=O)[C@]34CCCN24)s1 | -8.23 |
| CN(C1CCCCC1)S(=O)(=O)c1ccc(C(=O)N2CCN(c3nc4ccccc4s3)CC2)cc1 | 3.38 |
| Cc1cccc(NC(=S)N=Nc2c(O)n(C)c3ccc(S(=O)(=O)N4CCOCC4)cc23)c1 | 8.1 |
| CC(CCc1ccco1)N(C)S(=O)(=O)c1csc(C(N)=O)c1 (stereo not drawn) | 3.06 |
| CCC(=O)NC(c1ccc(C)cc1)c1cc(Cl)c2cccnc2c1O (stereo not drawn) | 4.72 |

| Compound | activity change, negative = cytotoxicity [%] |
| --- | --- |
| O=C(Nc1ccncc1)OCc1ccccc1 | -5.71 |
| CS(=O)(=O)N(CC(=O)Nc1ccc(F)cc1F)C1CCCCC1 | 7.69 |
| COc1ccc(-c2cc3nc4n(c(=O)c3s2)CCC4)cc1 | -0.959 |
| O=C(N/N=C(/CC(=O)c1cccs1)C(F)(F)F)c1ccc(O)cc1 | 13.8 |
| CC(C)(C)c1ccc(C(=O)N2CCC(=O)N(C(CO)Cc3ccccc3)CC2)cc1 (stereo not drawn) | 1.74 |
| COc1ccc(-n2c(C)c(C(C)=O)c3cc(OC(C)=O)ccc32)cc1 | -3.31 |
| O=c1nc(N/N=C/C=C/c2ccccc2)cn[nH]1 | 13.1 |
| COc1ccc2cc3c(N)nn(C(=O)c4cccc([N+](=O)[O-])c4)c3nc2c1 | 8.36 |
| CCCc1cc(=O)[nH]c(SCC(=O)NC2CCCCC2)n1 | 0.135 |
| O=Cc1cc(OCc2ccccc2)ccc1[B-](F)(F)F | 17.3 |
| C[C@@H]1CN([C@@H](C)CO)S(=O)(=O)c2ccc(/C=C/c3ccccc3)cc2O[C@@H]1CN(C)Cc1ccc(C(=O)O)cc1 | -12.6 |
| c1csc(CNc2ncnc3ccc(-c4ccoc4)cc23)c1 | -9.02 |
| CC(=O)OCC(=O)[C@@]1(O)CC[C@H]2[C@@H]3CCC4=CC(=O)CC[C@]4(C)[C@H]3[C@@H](O)C[C@@]21C | 1.32 |
| O=C(NCCc1ccccc1)c1ccccc1Cl | 5.61 |
| COc1ccccc1-c1nnc(Sc2nc([N+](=O)[O-])nn2C)o1 | -10.5 |
| Cc1ccc(NC(=O)/C=N/OCC(=O)NCc2ccccc2Cl)cc1 | 4.14 |
| CSc1ccccc1C(=O)N1CCC2(CC1)CC(=O)c1ccccc1O2 | -2.08 |
| CSc1nc(N)nc(SCC(=O)C23CC4CC(CC(C4)C2)C3)c1C#N | -8.4 |
| COc1cc2c(=O)n(CC3CCCO3)c(=O)n(CC(=O)Nc3cccc(Cl)c3)c2cc1OC (stereo not drawn) | 4.18 |
| O=[N+]([O-])c1ccc(/C=N/Nc2cc(Cl)nc(-c3ccccc3)n2)cc1 | 3.89 |
| Cc1nn(C(C)(C)C)c(C)c1/C=N/OC(=O)Nc1ccc(Cl)c(Cl)c1 | 7.48 |
| COc1ccc(-c2csc3ncnc(NCCN4CCOCC4)c23)cc1 | 7.69 |
| COc1ccc2cc(-c3cc(C(=O)OCC(=O)NC4CCS(=O)(=O)C4)c4ccccc4n3)ccc2c1 (stereo not drawn) | -0.211 |
| CCOc1ccc(-c2cc(C(=O)N/N=C/c3ccc(O)cc3)c3ccccc3n2)cc1 | -1.88 |
| O=S(=O)(N/N=C/c1ccccc1F)c1ccccc1 | 10.4 |
| Cc1cc(N2CCOCC2)c2c(N)c(Br)cc(C)c2n1 | -2.56 |

| Compound | activity change, negative = cytotoxicity [%] |
| --- | --- |
| C=CCn1c(=O)/c(=C/c2ccc(Cl)cc2)s/c1=C(\C#N)c1nnc2n1CCCCC2 | 4.2 |
| NC(=O)CC(NC(=O)c1ccccc1)c1ccc(NC2CCN(Cc3ccccc3)CC2)c([N+](=O)[O-])c1 (stereo not drawn) | -1.78 |
| C=CCN1CCN(C(CC(C)C)c2nnnn2CCOC)CC1 (stereo not drawn) | 10.7 |
| CCC(C)(C)NC(=O)C(c1ccc(F)cc1)N(CCOC)C(=O)CCC(=O)Nc1nccs1 (stereo not drawn) | -8.1 |
| O=C(CCS(=O)(=O)c1ccccc1)Nc1nccs1 | 4.41 |
| CCC(=O)OC1c2ccccc2C(=O)N1Cc1ccccc1 (stereo not drawn) | 3.57 |
| COc1ccc(S(=O)(=O)N2CCN(CC(=O)Nc3cc(OC)cc(OC)c3)CC2)cc1 | 9.62 |
| COC(=O)C1=C(C(=O)c2ccccc2)C(c2ccccc2)n2nnnc2N1 (stereo not drawn) | 5.26 |
| O=C(CN1C(=O)CCOc2ccccc21)Nc1ccc(Cl)c(S(=O)(=O)N2CCOCC2)c1 | -1.24 |
| CCCCCCCCOC(=O)/C=C/c1c(C)[nH]c(=O)[nH]c1=O | 4.83 |
| Cc1c(NC(=O)c2cc(-c3cccs3)nc3ccccc23)c(=O)n(-c2ccccc2)n1C | -9.52 |
| Cn1cccc1/C=C1\CC(C(C)(C)C)C/C(=C\c2cccn2C)C1=O (stereo not drawn) | 5.18 |
| O=C(c1ccc(COc2ccccc2Cl)o1)N1CCCC1 | 3.19 |
| CCCCCCNC(=O)O[C@]12C[C@@H](C(=O)OC)[C@@H](C(=O)OC)C[C@@]1(O)CN(S(=O)(=O)c1ccc(C)cc1)C2 | 3.74 |
| COC(=O)CN(c1ccccc1F)S(=O)(=O)c1ccc(C)cc1 | 1.16 |
| COc1ccc(-c2[nH]ncc2-c2ccc3c(c2)OCCO3)c(O)c1 | 5.3 |
| N#CC1=C(N)OC2=C(C(=O)CCC2)C12C(=O)N1CCCc3cccc2c31 (stereo not drawn) | 18.7 |
| COC(CNC(=O)c1ccc(N2CCC3(CC2)OCCO3)c([N+](=O)[O-])c1)OC | 21.8 |
| COc1ccc(C)cc1S(=O)(=O)N(CC(=O)Nc1cc([N+](=O)[O-])ccc1C)c1ccc(C)c(C)c1 | 14.1 |
| Cc1cc(C(=O)COC(=O)c2cccc(NS(C)(=O)=O)c2)c(C)n1CC1CCCO1 (stereo not drawn) | -1.07 |
| O=C(O)c1cccc(NC(=O)c2cn(-c3ccccc3)nc2-c2ccc(F)cc2)c1 | -2.08 |
| Cc1ccc(C(=O)Nc2ncc3c(Cl)cccc3n2)cc1 | -4.06 |
| CCn1c(CCNC(=O)c2ccc(OC)cc2)nnc1SCc1ccc(Cl)cc1Cl | -1.26 |
| CC(C)(C)c1ccc(-c2noc(CCC(N)=O)n2)cc1 | 4.9 |
| CCOC(=O)c1cn2nc(N3CCCC3)ccc2n1 | -3.72 |
